# Screening data (PubChem BioAssay)
# T cruzi growth-1: blocks T. cruzi growth in NIH3T3 culture | T. cruzi beta-gal in NIH3T3, GalScreen luminescence, 90 h | inhibition, % at 8.34 µM | actives 5.9% (n = 77,000);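 active = mean inhibition above about 93%, with at least 55% of replicates each passing it, limit read from the data, passing the limit was not always enough; inconclusive = only one of those two conditions holds; inactive = neither condition holds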
# C diff HTS: blocks growth of Clostridium difficile | Clostridium difficile clinical isolate growth, OD600, 24 h; hits give low values | growth activity, negative = inhibition, % at 16 µg/mL (by protocol) | actives 0.25% (n = 86,000);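 active = mean growth activity at or below -80% and every replicate also at or below -80%; inconclusive = mean at or below -80% but some replicate above -80%; inactive = mean growth activity above -80%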;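 also: 0% = DMSO wells and -100% = levofloxacin 16 µg/mL wells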
# Pf Dd2 inh: P. falciparum Dd2 growth inhibition. SYBR Green, 72 h; hits give low values. activity change, % at 10 µM. actives 2.3% (n = 94,000). AID 1159554; in the data active = activity change below about -80%; inconclusive = no clear call, values can overlap the other calls
# T cruzi growth-2: blocks T. cruzi growth in NIH3T3 host cells; shares compounds with T cruzi growth-1; T. cruzi beta-gal in NIH3T3, GalScreen luminescence, 90 h; inhibition, % at 8.35 µM; actives 72% (n = 5,600); AID 651739;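 active = mean replicate inhibition above about 95% and at least 55% of replicates individually reaching it, limit read from the data; inconclusive = only one of the two criteria is met; inactive = neither criterion is met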
# T cruzi growth-3: inhibitors of T. cruzi proliferation. shares compounds with T cruzi growth-1. T. cruzi beta-gal in NIH3T3, GalScreen luminescence, 90 h. inhibition, % at 2.09 µM. actives 21% (n = 5,600);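 active = mean inhibition above about 95%, with at least 55% of replicates also reaching it, limit read from the data; inconclusive = meets just one of the two conditions; inactive = meets neither condition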;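 also: plate controls were neutral control median for no effect and positive control median for full effect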
# 3T3 cytotox: kills mouse NIH/3T3 fibroblasts | AID 651742 | actives 14% (n = 5,600) | shares compounds with T cruzi growth-1 | cytotoxicity (signal decrease), % at 8.35 µM | NIH/3T3 viability, CellTiter-Glo ATP luminescence, 90 h;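 active = mean signal decrease across replicates above about 35% based on untreated-well scatter, with enough replicates individually passing, limit read from the data; inconclusive = no rule stated though some were filed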;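 also: 0% = median of neutral control wells and 100% = median of positive control wells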
# 3T3 cytotox 2: cytotoxicity in mouse NIH/3T3 fibroblasts | actives 56% (n = 5,600) | inhibition, % at 24.9 µM | shares compounds with T cruzi growth-1 | NIH/3T3 viability, CellTiter-Glo ATP luminescence, 90 h;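 active = mean loss of cell viability signal at or above a set limit, and enough replicates individually reaching it; inconclusive = meets only the mean limit or only the replicate share; inactive = meets neither condition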;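 also: 0% = median of neutral control wells and 100% = median of positive control wells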
# Numbers without * were called inactive; ? = inconclusive; / = no result given. Most compounds without a hit are left out; they make up all but 6.8% or so of the library.
SMILES,T cruzi growth-1,C diff HTS,Pf Dd2 inh,T cruzi growth-2,T cruzi growth-3,3T3 cytotox,3T3 cytotox 2
C[C@H](CO)N1C[C@H](C)[C@H](CN(C)S(=O)(=O)c2ccc(Cl)cc2)OCCCC[C@H](C)Oc2ccc(NC(=O)Nc3ccc4c(c3)OCO4)cc2C1=O,104*,3,-69,103*,102*,-2,16
C[C@H](CO)N1C[C@H](C)[C@@H](CN(C)Cc2ccc(Oc3ccccc3)cc2)Oc2ccc(NC(=O)Cc3ccccc3)cc2C1=O,?,/,-1,78,83,7,89*
C/C=C/c1ccc2c(c1)O[C@H](CN(C)Cc1ccccc1)[C@H](C)CN([C@H](C)CO)S2(=O)=O,67,2,15,/,/,/,/
C[C@@H]1CN([C@@H](C)CO)S(=O)(=O)c2ccc(-c3ccncc3)cc2O[C@@H]1CN(C)Cc1ccc(Oc2ccccc2)cc1,?,5,-84*,99*,108*,74*,74*
C[C@H](CO)N1C[C@H](C)[C@@H](CN(C)Cc2ccc(-c3ccccc3)cc2)Oc2c(NC(=O)C3CCOCC3)cccc2C1=O,45,21,-32,/,/,/,/
C[C@@H]1CN([C@H](C)CO)C(=O)c2cc(NS(=O)(=O)c3ccc(F)cc3)ccc2O[C@@H]1CN(C)Cc1ccc(C(=O)Nc2ccccc2N)cc1,54,5,-44,/,/,/,/
C/C=C/c1ccc2c(c1)O[C@H](CN(C)Cc1ccc(F)cc1)[C@H](C)CN([C@H](C)CO)S2(=O)=O,?,-3,-27,107*,63,15,104*
C[C@@H]1CCCCO[C@@H](CN(C)Cc2ccc(C(=O)Nc3ccccc3N)cc2)[C@@H](C)CN([C@H](C)CO)C(=O)c2cc(NS(=O)(=O)c3ccc(F)cc3)ccc2O1,/,1,-77,/,/,/,/
CCC(=O)N1[C@@H]2c3ccc(/C=C/c4ccccc4)c(=O)n3C[C@H]1[C@H](CO)[C@H]2C(=O)N(C)C,51,0,3,/,/,/,/
COc1ccc(S(=O)(=O)N(C)C[C@H]2Oc3cc(C#CC4CC4)ccc3S(=O)(=O)N([C@@H](C)CO)C[C@@H]2C)cc1,102*,1,-73,97*,91,53*,67*
C[C@@H]1CN([C@@H](C)CO)C(=O)c2cc(NC(=O)c3ccncc3)ccc2O[C@@H](C)CCCCO[C@@H]1CN(C)Cc1ccccc1,36,-4,-10,/,/,/,/
Cc1ccc(S(=O)(=O)N(C)C[C@H]2OCCCC[C@@H](C)Oc3ccc(NC(=O)NC(C)C)cc3C(=O)N([C@H](C)CO)C[C@H]2C)cc1,19,5,-60,/,/,/,/
C[C@@H]1CCCCO[C@H](CN(C)S(=O)(=O)c2ccccc2)[C@@H](C)CN([C@@H](C)CO)C(=O)c2cc(NC(=O)CCC(F)(F)F)ccc2O1,78,17,-62,/,/,/,/
Cc1noc(C)c1S(=O)(=O)N(C)C[C@@H]1OCc2ccccc2-c2c(n(C)c3ccccc23)C(=O)N([C@@H](C)CO)C[C@H]1C,11,10,17,/,/,/,/
Cc1ccc(S(=O)(=O)N(C)C[C@H]2OCCCC[C@@H](C)Oc3ccc(NC(=O)Nc4ccccc4)cc3C(=O)N([C@@H](C)CO)C[C@@H]2C)cc1,109*,1,-83*,109*,63,18,35*
COc1ccc(S(=O)(=O)N(C)C[C@H]2Oc3cc(C#CC4CC4)ccc3S(=O)(=O)N([C@@H](C)CO)C[C@H]2C)cc1,110*,1,-60,109*,?,-8,57*
COc1ccccc1NC(=O)N1CCCCN2[C@@H](CO)[C@@H](c3ccc(-c4ccccc4)cc3)[C@@H]2C1,?,48,-70,104*,87,61*,104*
CCC(=O)N1CCCCN2[C@H](CO)[C@H](c3ccc(C#CCOC)cc3)[C@H]2C1,64,-2,-14,/,/,/,/
C[C@H](O)C#Cc1cnc2c(c1)C(=O)N([C@@H](C)CO)C[C@@H](C)[C@H](CN(C)Cc1cncnc1)O2,-12,-1,28,/,/,/,/
Cc1ccc(S(=O)(=O)Nc2ccc3c(c2)C(=O)N([C@@H](C)CO)C[C@@H](C)[C@H](CN(C)CC2CCCCC2)OCCCC[C@H](C)O3)cc1,2,15,-36,/,/,/,/
C[C@@H]1CN([C@H](C)CO)C(=O)Cc2cc(NC(=O)CCCCCC(=O)Nc3ccccc3N)ccc2O[C@@H]1CN(C)S(=O)(=O)c1ccc(F)cc1,28,-1,-62,/,/,/,/
Cc1ccccc1S(=O)(=O)N1CCCCN2[C@H](CO)[C@H](c3ccc(-c4cncnc4)cc3)[C@@H]2C1,112*,3,0,101*,-1,5,2
Cc1noc(C)c1S(=O)(=O)Nc1ccc2c(c1)C(=O)N([C@@H](C)CO)C[C@@H](C)[C@H](CN(C)C(=O)c1ccccc1)OCCCC[C@@H](C)O2,-18,/,0,/,/,/,/
COCC(=O)N1CC2(C1)CN(Cc1nccs1)[C@H](CO)c1c2c2ccc(OC)cc2n1C,/,11,-41,/,/,/,/
C[C@@H]1CCCCO[C@@H](CN(C)Cc2ccncc2)[C@H](C)CN([C@@H](C)CO)C(=O)c2cc(NS(C)(=O)=O)ccc2O1,40,1,13,/,/,/,/
SMILES,T cruzi growth-1,C diff HTS,Pf Dd2 inh,T cruzi growth-2,T cruzi growth-3,3T3 cytotox,3T3 cytotox 2
CO[C@@H]1CN(C)C(=O)c2cc(NS(=O)(=O)c3cccc(F)c3)ccc2OC[C@H](C)N(Cc2cc(F)ccc2F)C[C@H]1C,86,11,-32,/,/,/,/
O=C(c1ccccc1)N1Cc2ccccc2[C@@H]2OC(c3ccc(OCCCO)cc3)=N[C@]2(Cc2ccccc2)C1=O,/,2,/,/,/,/,/
C[C@H](CO)N1C[C@H](C)[C@@H](CN(C)Cc2ccc(C(=O)Nc3ccccc3N)cc2)Oc2ccc(NC(=O)Nc3ccc(F)cc3)cc2CC1=O,37,3,-77,/,/,/,/
Cn1cnc(S(=O)(=O)N2CCCCN3[C@H](CO)[C@@H](c4ccc(-c5cccc(F)c5)cc4)[C@@H]3C2)c1,103*,-9,41,104*,1,22,64*
O=C(Nc1ccc(F)cc1)N1[C@@H]2CNC[C@H]1C2c1ccc(-c2ccccc2)cc1 (stereo partly specified),/,59,20,/,/,/,/
COc1ccc(NC(=O)Nc2ccc3c(c2)C(=O)N([C@H](C)CO)C[C@H](C)[C@@H](CN(C)S(=O)(=O)c2ccc(C)cc2)OCCCC[C@H](C)O3)cc1,61,/,-54,/,/,/,/
C[C@@H]1CN([C@H](C)CO)C(=O)c2cc(NC(=O)Cc3ccccc3)ccc2O[C@H]1CN(C)Cc1ccc(-c2ccccc2)cc1,91,3,-6,/,/,/,/
COc1ccc(-c2ccc([C@H]3[C@H](C#N)N(C(=O)NC4CCCCC4)[C@H]3CO)cc2)cc1,101*,-6,-24,102*,56,26,75*
C[C@@H]1CCCCO[C@H](CN(C)C(=O)Nc2ccc(C(F)(F)F)cc2)[C@H](C)CN([C@@H](C)CO)C(=O)c2cc(NC(=O)Nc3cccc4ccccc34)ccc2O1,86,-13,-73,/,/,/,/
COc1ccccc1C#Cc1ccc([C@@H]2[C@@H](CO)N(C(=O)C3CCC3)[C@H]2C#N)cc1,91,-6,-67,/,/,/,/
C[C@H](CO)N1C[C@H](C)[C@@H](CN(C)S(=O)(=O)c2ccc(Cl)cc2)OCCCC[C@H](C)Oc2ccc(NC(=O)Nc3ccc4c(c3)OCO4)cc2C1=O,106*,4,-64,114*,104*,2,-3
C[C@H]1CN([C@@H](C)CO)C(=O)Cc2cc(NC(=O)c3ccncc3)ccc2O[C@H]1CN(C)C(=O)Nc1ccc2c(c1)OCO2,10,-1,12,/,/,/,/
CCCC(=O)Nc1ccc2c(c1)C(=O)N(C)C[C@H](OC)[C@@H](C)CN(C(=O)CC1CC1)[C@H](C)CO2,-37,0,40,/,/,/,/
